# Assay results: PubChem BioAssay (NCI)
# The panel holds about 83,000 compounds, 20% with a hit somewhere; the sample as a whole holds those more often.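 Assay: single dose, 48 h. Readout: percent growth (0 = no net growth; negative = cell death). Active: <10.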 Unmarked numbers belong to inactive results. Activity calls are given as the source filed them.
# Tests used:
# Assay in all cases: NCI-60 one-dose screen, 48 h (100 = growth as untreated, 0 = no growth, -100 = all killed)
# Settings in all cases: 10 µM unless noted
# [1] = test system: SR leukemia
# [2] = test system: RPMI-8226 leukemia
# [3] = test system: OVCAR-8 ovarian
# [4] = test system: OVCAR-5 ovarian
# [5] = test system: OVCAR-4 ovarian
# [6] = test system: SK-OV-3 ovarian
# [7] = test system: IGROV1 ovarian
# [8] = test system: OVCAR-3 ovarian
# [9] = test system: HS 578T breast
# [10] = test system: NCI/ADR-RES ovarian
# [11] = test system: T-47D breast
# [12] = test system: BT-549 breast
# [13] = test system: MDA-MB-435 melanoma
# [14] = test system: SW-620 colon
# [15] = test system: MCF7 breast
# [16] = test system: HCT-116 colon
# [17] = test system: HCC-2998 colon
# [18] = test system: KM12 colon
SMILES,growth [1],growth [2],growth [3],growth [4],growth [5],growth [6],growth [7],growth [8],growth [9],growth [10],growth [11],growth [12],growth [13],growth [14],growth [15],growth [16],growth [17],growth [18]
C=C[C@@]1(C)CC(=O)[C@@H](C(C)(C)c2cn(C)c3ccc(Br)cc23)C[C@@H]1O[Si](C)(C)C(C)(C)C,103%,87.5%,101%,106%,94.2%,115%,112%,103%,112%,101%,89.6%,111%,101%,97.3%,80.1%,89.7%,109%,100%
COc1ccc(-c2cc(-c3cccnc3)nc3sc4c(N)c(C(C)=O)c(-c5ccccc5)nc4c23)cc1OC,75.4%,53.7%,84.9%,89.5%,90.7%,110%,98.5%,82.4%,45.6%,79%,59.4%,34.9%,45.7%,109%,65.3%,67.6%,,76.2%
C=C(C)[C@@H]1CC[C@]2(C(=O)N3CCNCC3)CC[C@]3(C)[C@H](CC[C@@H]4[C@@](C)(CCC(=O)N5CCNCC5)[C@H](C(=C)C)CC[C@]43C)[C@@H]12,-15.2% (active),12.1%,47.8%,104%,81.9%,101%,101%,70.7%,92.4%,95.6%,103%,88.5%,74%,-14.4% (active),26.4%,-56.1% (active),,51.2%
CN(C)CCC(CCN(C)C)(C(=O)O)c1ccccc1,110%,99.8%,102%,99.2%,105%,102%,93.7%,113%,111%,112%,104%,96.5%,106%,110%,94.1%,104%,101%,102%
Cc1cc(NCCCNc2ccnc3cc(Cl)ccc23)nc(Nc2ccc(C(=O)N3CCCCC3)cc2)n1,-31.8% (active),-11.1% (active),25.4%,71.6%,39.5%,96.8%,46.3%,18.8%,85.3%,75.6%,-32.8% (active),69.8%,-72.5% (active),-0.272% (active),6.95% (active),-38.3% (active),0.124% (active),26.1%
COc1ccc2c(O)c(/C=C3\N=Nc4ncccc43)oc2c1C[C@@H]1CCNC[C@H]1F,-22.1% (active),-4.16% (active),-20.5% (active),17%,-37.8% (active),15%,-2.07% (active),-17.9% (active),-1.31% (active),1.39% (active),29.7%,-43.2% (active),-9.87% (active),-6.3% (active),-14.5% (active),-59.6% (active),-21.5% (active),-48.7% (active)
Nc1cc(-c2ccc(Cl)cc2)nn1-c1nnc(/C=C/c2ccco2)c(=O)[nH]1,38.1%,43.3%,24.8%,60.9%,29.1%,60.7%,35%,37.9%,74.1%,5.73% (active),62.7%,72%,62.8%,49.3%,45.9%,41%,,56%
CC(=O)O[C@H]1CC[C@]2(C)[C@H]3CC=C4[C@@H]5CC(C)(C)CC[C@]5(C(=O)N5CCN(CCC#N)CC5)CC[C@@]4(C)[C@]3(C)CC[C@H]2C1(C)C,13.7%,13.3%,29.6%,70.6%,-44.1% (active),60.6%,39.1%,-9.23% (active),61.2%,48.8%,29%,40.9%,31.5%,19.4%,11.6%,-2.33% (active),47.7%,28.6%
Clc1ccc(Nc2nnc(CNc3ccccc3)c3ccccc23)cc1,-9.19% (active),3.35% (active),18.3%,41.4%,19.3%,22%,19.1%,-1.64% (active),26.6%,18.8%,2.82% (active),4.94% (active),4.17% (active),30.8%,9.2% (active),9.94% (active),18.3%,8.93% (active)
O=C1OCC2=C1C(c1ccccc1)c1cc3c(cc1N2CCO)OCCO3 (centres undefined),19.7%,27.9%,32.5%,37.5%,31.1%,22.4%,17.8%,-56.3% (active),-9.64% (active),-26.8% (active),50.5%,14.1%,-32% (active),21.1%,8.47% (active),6.08% (active),,9.35% (active)
Cc1nc2sc(C(=O)Nc3cccc4ccccc34)c(N)c2cc1C(=O)c1ccccc1,7.17% (active),15.6%,23.7%,32.3%,51.8%,39.7%,24.8%,-26.4% (active),11.9%,12.9%,53.7%,15.2%,-53% (active),21.9%,17.9%,11.3%,10.3%,19.1%
COC(=O)c1c2c(c(C)[n+]([O-])c1C)C(=O)C(NCc1ccccc1)=CC2=O,61.4%,37.3%,5.27% (active),39.5%,-78.7% (active),88.8%,8.63% (active),0.759% (active),68.8%,2.6% (active),5.63% (active),71.5%,-61.4% (active),9.9% (active),-33.9% (active),7.3% (active),,26.4%
C=C(C)[C@@H]1CC[C@]2(C)[C@H](C=CC3=C4C[C@@](C)(CO)CC[C@]4(C)CC[C@]32C)[C@@]1(C)CCCN,-31.4% (active),-33.3% (active),-38.7% (active),19.1%,-55.4% (active),8.02% (active),6.46% (active),-58.8% (active),-51.2% (active),-40.7% (active),-43.7% (active),80%,-96.8% (active),-80.8% (active),-78.5% (active),-86.5% (active),,-71.7% (active)
CCN(CC)CCCNc1cc(OC)c(OC)c2cccnc12,41.5%,74.4%,65.1%,112%,-10.1% (active),56.3%,35.4%,30.9%,74.3%,76.6%,33.8%,81.2%,42.3%,58.4%,31.4%,9.79% (active),76.1%,84.1%
O=C(O)CCCCCCCCCCN1C(=O)/C(=C2/C(=O)N(CC(=O)O)c3ccc(Br)cc32)SC1=S,57.6%,79.3%,65.9%,106%,95%,96.6%,74.3%,87.9%,85%,96.7%,77.9%,105%,102%,106%,82.9%,87.2%,,40.2%
O=C(NN1C(=O)CSC1c1cccc([N+](=O)[O-])c1)c1ccc(NC(=O)c2ccccn2)cc1 (centres undefined),20.5%,103%,99.5%,92.6%,110%,104%,90%,103%,103%,90.8%,94.7%,99.6%,98.9%,104%,89.2%,98.3%,90%,93.8%
C=C1SC(=Nc2ccccc2Cl)N(C(=O)c2sc3ccccc3c2Cl)C1(C)C,65.4%,4.32% (active),61.4%,92.4%,29.8%,58.6%,297%,39.6%,73.5%,31.7%,34.7%,85.2%,99.1%,68%,21.2%,54%,72.9%,29%
